# Counter-ions that a name gives are not always drawn.
# Columns and labels:
# Assay in all cases: Euclidean distance of Cell Painting phenotypic profile (signed KS, 77 features) to DMSO centroid (dimensionless distance); 5 or 10 uM (library dependent); higher = stronger phenotypic change vs DMSO (phenoactivity)
# Details in all cases: 48 h
# 786-O = test system: 786-O
# How it was run: (§1)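 Five cancer lines, together with a healthy fibroblast line, received library compounds for 48 h at a library-dependent 10 or 5 uM and 0.1% DMSO final. Harmony then derived 77 features from confocal 20X images (9 fields/well) of the stained cells, scoring each as a signed Kolmogorov-Smirnov statistic against same-plate vehicle wells. After plate-position correction, correlation weighting and replicate averaging at the top dose, phenoactivity was taken as each profile's Euclidean distance to the median vehicle profile.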
# A549 = test system: A549
# How it was run: as §1
# DU145 = test system: DU145
# How it was run: as §1
# FB = test system: FB
# How it was run: as §1
# HEPG2 = test system: HEPG2
# How it was run: as §1
# OVCAR4 = test system: OVCAR4
# How it was run: as §1
SMILES,Euclidean distance (786-O),Euclidean distance (A549),Euclidean distance (DU145),Euclidean distance (FB),Euclidean distance (HEPG2),Euclidean distance (OVCAR4)
O=C(O)c1ccc(C=C2SC(=S)N(c3cccc(C(F)(F)F)c3)C2=O)cc1,0.542,0.983,0.711,0.939,0.977,1.56
CC(C)[C@H](O)C(=O)N[C@@H](C)C(=O)N[C@@H]1C(=O)N(C)CCc2ccccc21,1.12,1.34,1.12,1.22,–,1.03
COCCOc1ccc2c(c1)ncn2-c1ccc2cccc(N3CCC(N)CC3)c2n1,2.57,3.24,3.51,3.61,–,3.88
Cc1cc(NC(=O)Nc2ccc(N(C)C)cc2)c2cc(F)cc(F)c2n1,0.716,1.16,0.704,0.943,–,0.985
O=C(O)P(=O)(O)O [Foscarnet Sodium],1.83,0.762,1.18,0.986,0.776,1.11
C=CCn1c(=O)c2cnc(Nc3ccc(N4CCN(C)CC4)cc3)nc2n1-c1cccc(C(C)(C)O)n1,3.28,2.56,2.52,3.63,–,3.95
C[C@@]1(c2cc(-c3cncnc3)c(F)cc2F)CCSC(N)=N1,2.11,1.07,1.06,1.09,–,0.965
CC(C)COCC(CN(Cc1ccccc1)c1ccccc1)N1CCCC1 (stereo not drawn) [Bepridil hydrochloride],1.64,2.55,2.06,1.65,1.94,1.73
C=CCc1cc(OC)c(O)c(C(=O)NCCO)c1 [Alibendol],2.26,0.655,0.743,0.938,–,0.912
NC(=O)Nc1cc(-c2cccc(F)c2)sc1C(=O)N[C@H]1CCCNC1,3.38,3.15,3.87,3.82,–,4.24
C[C@@H]1CCC[C@H](C)N1NC(=O)c1ccc(Cl)c(S(N)(=O)=O)c1 [Clopamide],1.15,1.14,–,0.969,0.528,1.14
Nc1ccc(S(=O)(=O)Nc2ccccn2)cc1 [Sulfapyridine],0.73,1.12,–,0.894,0.884,1.27
CCC1(c2ccccc2)C(=O)NCNC1=O [Primidone],1.2,0.708,–,1.19,0.442,2.2
CCCCC1(COC(=O)CCC(=O)O)C(=O)N(c2ccccc2)N(c2ccccc2)C1=O [Suxibuzone],0.771,0.893,–,1.12,0.518,1.57
CCc1nc(N)nc(N)c1-c1ccc(Cl)cc1 [Pyrimethamine],1.19,3.4,–,0.96,1.83,2.25
Cc1ccc(-n2nc(C(C)(C)C)cc2NC(=O)Nc2ccc(OCCN3CCOCC3)c3ccccc23)cc1 [BIRB 796 (Doramapimod)],1.54,0.959,1.2,1.38,–,1.21
CCC(C)(Oc1ccc(C2(c3ccc(OC(C)(CC)C(=O)O)cc3)CCCCC2)cc1)C(=O)O (stereo not drawn) [Clinofibrate],1.38,0.971,–,0.938,0.433,1.33
CCc1cc2c(cc1N1CCC(N3CCOCC3)CC1)C(C)(C)c1[nH]c3cc(C#N)ccc3c1C2=O [Alectinib hydrochloride],1.42,2.36,–,1.91,0.611,1.42
Cc1c(C)c2c(c(C)c1O)CCC(C)(COc1ccc(CC3SC(=O)NC3=O)cc1)O2 (stereo not drawn) [Troglitazone (CS-045)],1.4,1.51,–,0.893,0.876,1.2
CCOC(=O)c1ncn2c1CN(C)C(=O)c1cc(F)ccc1-2 [Flumazenil],1.08,0.73,–,1.11,0.383,0.959
O=C(/C=C/C=C/c1ccc2c(c1)OCO2)N1CCCCC1 [Piperine],1.7,0.714,–,1.06,0.563,1.49
O=c1c(-c2ccc(O)cc2)coc2cc(O[C@@H]3O[C@H](CO)[C@@H](O)[C@H](O)[C@H]3O)ccc12 [Daidzin],0.57,0.784,–,0.914,0.745,1.17
C=C(NC(=O)C(=C)NC(=O)c1csc(C2=N[C@@H]3c4csc(n4)[C@H]4NC(=O)c5csc(n5)[C@H]([C@](C)(O)[C@@H](C)O)NC(=O)[C@H]5CSC(=N5)/C(=C/C)NC(=O)[C@H]([C@@H](C)O)NC(=O)c5csc(n5)[C@]3(CC2)NC(=O)[C@H](C)NC(=O)C(=C)NC(=O)[C@H](C)NC(=O)[C@H]([C@@H](C)CC)N[C@@H]2C=Cc3c([C@H](C)O)cc(nc3[C@H]2O)C(=O)O[C@@H]4C)n1)C(N)=O [Thiostrepton],4.46,2.6,–,4.95,4.36,2.62
C[C@H](CSC(=O)c1ccccc1)C(=O)N1C[C@@H](Sc2ccccc2)C[C@H]1C(=O)O [Zofenopril calcium],0.845,0.393,–,0.787,0.559,0.93
CNC(=O)c1c(C)oc2cc(Oc3ncnc4cc(OC)c(OC)cc34)ccc12 [Fruquintinib],1.24,1.24,–,2.06,0.855,1.44

# From the supplement of paper PMC10127200
